Some test systems named below: NCI-H23 lung; NCI-H226 lung; NCI-H322M lung; HOP-62 NSCLC; NCI-H460 lung; HOP-92 NSCLC; NCI-H522 lung; A549/ATCC NSCLC; 786-0 renal; COLO 205 colon.
What all share (assay): NCI-60 one-dose screen, 48 h (100 = growth as untreated, 0 = no growth, -100 = all killed)
Holding throughout (conditions): 10 µM unless noted

The structures appear in SMILES notation. About 83,000 compounds went through this panel and 20% of them were active in at least one assay; those are over-represented in the sample as a whole.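 Testing used 96-well plates and a 48-hour single-concentration exposure. Example: -40 means 40% of the starting cells died.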 Values without a mark were called inactive. Activity calls are given as the source filed them. The calls were made as follows: active = growth percent below 10; inactive = the rest.

As for `COc1ccccc1-c1ccc2c(N)c(C(=O)c3ccc4c(c3)OCO4)sc2n1`, the growth in the test with NCI-H23 lung is 82.1%; in the test with NCI-H226 lung it was 96.7%; in the test with NCI-H322M lung it was 94.7%; in the test on HOP-62 NSCLC, 73.3%; in the test on NCI-H460 lung it was 60.2%; in the test on HOP-92 NSCLC it was 67.8%. Further, the growth in the test with NCI-H522 lung is 18.6%; in the test with A549/ATCC NSCLC, 46.1%; in the test with 786-0 renal it was 86%.
Turning to `S=c1[nH]nc(CSc2ncnc3c2c(-c2ccccc2)cn3-c2ccc(Cl)cc2)o1`, the growth in the test on NCI-H23 lung is 92.7%; with NCI-H226 lung it was 89.5%; in the test with NCI-H322M lung, 97.9%; with HOP-62 NSCLC, 91%; in the test with NCI-H460 lung, 99.4%; in the test with HOP-92 NSCLC it was 92.9%. Moreover, the growth in the test on NCI-H522 lung was 89.5%; in the test on A549/ATCC NSCLC it was 98.5%; in the test with 786-0 renal it was 102%.
With `O=C(O)c1cccc2c1-c1ccccc1C2=O`, the growth in the test with NCI-H23 lung is 98.4%; in the test on NCI-H226 lung it was 91.6%; in the test on NCI-H322M lung, 83.9%; with HOP-62 NSCLC it was 95.3%; in the test on NCI-H460 lung, 105%; with HOP-92 NSCLC, 80.8%. Moreover, the growth in the test with NCI-H522 lung was 88.2%; in the test with A549/ATCC NSCLC, 101%; in the test on 786-0 renal it was 102%.
Take `CC/C(Cc1ccccc1)=C(\c1ccc(OCCN2CCCC2)cc1)c1ccc(OC(C)=O)cc1`: the growth in the test with NCI-H23 lung is 80.6%; in the test with NCI-H226 lung, 93%; in the test on NCI-H322M lung, 86.5%; in the test with HOP-62 NSCLC it was 94.5%; in the test on NCI-H460 lung, 42.9%; in the test on HOP-92 NSCLC, 78.8%. Further, the growth in the test on NCI-H522 lung is 83.2%; with A549/ATCC NSCLC it was 78.4%; in the test on 786-0 renal, 82.3%.
Take `O=[N+]([O-])c1cccc(-c2nc3sccn3c2-c2ccnc(NCCCNS(=O)(=O)c3ccc(F)cc3)n2)c1`: the growth is -7.3% (active) with NCI-H23 lung; -3.92% (active) in the test with NCI-H226 lung; 26.8% in the test on NCI-H322M lung; 12.5% with HOP-62 NSCLC; 10.5% in the test with NCI-H460 lung; 46.2% in the test with HOP-92 NSCLC. The figures for the growth in the test on NCI-H522 lung, with A549/ATCC NSCLC and in the test with 786-0 renal were 0.116% (active), 9.67% (active) and 44.2%, respectively.
`O=c1c2cccc3c(Nc4c(F)cccc4F)ccc(c32)c2nc3ccccc3n12`: the growth with NCI-H23 lung is 85.8%; with NCI-H226 lung, 75.1%; in the test with NCI-H322M lung it was 86.8%; with HOP-62 NSCLC, 85.6%; in the test on NCI-H460 lung it was 72.7%; in the test on HOP-92 NSCLC it was 64.2%. The growth in the test with NCI-H522 lung is 83%; in the test with A549/ATCC NSCLC, 82.4%; with 786-0 renal it was 100%.
Consider `COc1ccc(CCN2CC=Cn3c2nc2ccccc2c3=O)cc1`, for which the growth was 25% in the test on NCI-H23 lung; 11.7% in the test with NCI-H226 lung; 47.3% in the test on NCI-H322M lung; 39.9% with HOP-62 NSCLC; 5.96% (active) in the test on NCI-H460 lung; 28.1% in the test with HOP-92 NSCLC. For the same compound, the growth was 4.09% (active) in the test with NCI-H522 lung and 24.1% with A549/ATCC NSCLC.
`COc1ccc(/C=C2\N=C3SC=C(N)N3C2=O)cc1`: the growth in the test with NCI-H23 lung is 23.6%; in the test on NCI-H226 lung it was 51.6%; in the test on NCI-H322M lung it was 46.6%; in the test with HOP-62 NSCLC, 40.2%; in the test with NCI-H460 lung, 17.3%; in the test with HOP-92 NSCLC, -8.02% (active). In addition, the growth was -54.5% (active) in the test with NCI-H522 lung, 32.8% in the test with A549/ATCC NSCLC and 33.2% in the test on 786-0 renal.
`CCOC(=O)N1CCN(c2nc(Nc3cc(C)[nH]n3)c3ccccc3n2)CC1`: the growth with NCI-H23 lung was 65.8%; in the test with NCI-H226 lung it was 34.8%; in the test with NCI-H322M lung it was 88.5%; in the test on HOP-62 NSCLC it was 49.6%; in the test on NCI-H460 lung, 23.1%; in the test with HOP-92 NSCLC, 31.3%. Also, the growth with NCI-H522 lung was 10.4%; with A549/ATCC NSCLC, 34.4%; in the test on 786-0 renal, 44%.
Take `CC(C)[C@H]1COC(=O)N1[C@@H]1C(=O)N([C@@H](CCC(=O)N2CCN(C3CCCC3)CC2)C(=O)N[C@@H]2CCCc3ccccc32)[C@@H]1/C=C/c1cccc(Br)c1`: the growth in the test with NCI-H23 lung was 64.7%; with NCI-H226 lung it was 74%; with NCI-H322M lung it was 39.3%; in the test with HOP-62 NSCLC it was 59.5%; in the test with NCI-H460 lung, 31.6%; in the test on HOP-92 NSCLC it was 44.7%. Further, the growth was 27.4% with NCI-H522 lung, 25.7% with A549/ATCC NSCLC, 44.3% with 786-0 renal and 24% with COLO 205 colon.
Take `CC/C=C\C[C@H](O)C/C=C1/C(=O)C=C[C@@H]1C/C=C\CCCC(=O)NC`: the growth was -18.8% (active) with NCI-H23 lung; -41.1% (active) in the test on NCI-H226 lung; 20.7% with NCI-H322M lung; -24.3% (active) in the test with HOP-62 NSCLC; -49.9% (active) in the test with NCI-H460 lung; 48.4% in the test with HOP-92 NSCLC. Further, the growth is -15.6% (active) in the test with NCI-H522 lung, -36.7% (active) with A549/ATCC NSCLC, -39.1% (active) in the test on 786-0 renal and -25.2% (active) in the test with COLO 205 colon.
Take `NC1=CSC2=N/C(=C\c3ccc(Cl)cc3)C(=O)N12`: the growth in the test on NCI-H23 lung is 72.6%; in the test with NCI-H226 lung, 80.3%; in the test with NCI-H322M lung, 95.7%; in the test on HOP-62 NSCLC it was 83.5%; in the test on NCI-H460 lung, 62.1%; with HOP-92 NSCLC, 69.5%. Further, the growth in the test on NCI-H522 lung was 33.8%; with A549/ATCC NSCLC, 74.2%; in the test with 786-0 renal it was 81.4%; with COLO 205 colon, 90%.
With `COc1ccc(C(=O)c2sc3nc(-c4ccccc4OC)ccc3c2N)cc1OC`, the growth with NCI-H23 lung was 63.2%; in the test with NCI-H226 lung, 63%; with NCI-H322M lung it was 87.2%; in the test on HOP-62 NSCLC it was 95.3%; in the test on NCI-H460 lung it was 51.7%; in the test on HOP-92 NSCLC it was 56.4%. The growth with NCI-H522 lung is 50.3%; in the test with A549/ATCC NSCLC it was 64.6%; in the test on 786-0 renal, 64.1%; in the test on COLO 205 colon it was 102%.
As to `COc1ccc(-c2nc(Nc3cc(C)[nH]n3)c3ccccc3n2)cc1`, the growth in the test with NCI-H23 lung is 60.2%; in the test with NCI-H226 lung, 41.2%; in the test with NCI-H322M lung it was 78.1%; in the test on HOP-62 NSCLC, 43.2%; in the test on NCI-H460 lung, 28.5%; in the test with HOP-92 NSCLC, 3.24% (active). Besides, the growth with NCI-H522 lung is 8.31% (active); in the test on A549/ATCC NSCLC, 23.9%; in the test with 786-0 renal it was 50%; in the test on COLO 205 colon, 3.04% (active).
